According to PubChem BioAssay AID652183 (National Center for Advancing Translational Sciences (NCATS), 2013):
Records with an inconclusive call do not appear. Activity calls are given as the source filed them. Calls come from the whole dose curve; as a rule, active = well fitted inhibition curve with a large enough effect; inconclusive = small, poorly fitted or top-dose-only effect; inactive = no such curve, though single readings can be large or run the other way.

test: qHTS Assay for Lipid Storage Modulators: Differentiation Assay against Probe and Analogs; conditions: 3T3-L1 adipocyte differentiation, BODIPY lipid imaging, 8 d; series mostly up to 20 µM; activity change, negative = inhibition: at the top concentration
From the text: Storing lipids as a reservoir for energy or the anabolism of elementary metabolites is a common feature of probably all cells and is conserved from bacteria to humans. The universal cellular lipid storage organelle is the so-called lipid storage droplet (LD). Although ubiquitous, LDs share a simple structure composed of a hydrophobic core that harbors the storage lipids, which is shielded by a droplet-specific phospholipid monolayer to which proteins are attached. The current model of LD biogenesis involves an incorporation of the lipid core into the membrane leaflets of the endoplasmic reticulum (ER) followed by a subsequent budding-like maturation of a LD, which ultimately pinches off. Once released, LD volume can increase by localized lipogenesis or fusion of existing droplets. Storage lipids are re-mobilized enzymatically by lipase activity. Lipase regulation in the adipocyte is heavily studied and involves multiple components including catecholamine signaling, the LD-associated proteins Perilipin and comparative gene identification-58 (CGI-58) and at least two lipases named hormone sensitive lipase (HSL) and adipocyte triglyceride lipase (ATGL). LD regulation outside of the adipocyte is poorly understood and only few components are known. However, there is an urgent need to learn more about ectopic fat depots as mislocalized storage of lipids, for example in the liver or muscle, is an eminent health problem associated with insulin resistance or the metabolic syndrome. We developed a laser-scanning cytometer assay to enable 1,536-well screening and combined the results of the small molecules screen with an RNAi database based on lipid storage. […] NIH Chemical Genomics Center [NCGC] MLPCN Grant: MH085686 Assay Submitter (PI): Mathias Beller, Max-Planck-Institut fur Biophysikalische Chemie
3T3L1 cells were obtained from ATCC (CL-173). Pre-adipocyte medium (PM-1), differentiation medium (DM-2) and after adipocyte medium (AM-1) were purchased from Zen-Bio (# PM-1-L1, DM-2-L1, AM-1-L1). 200 uL of PM-1containing 3,000 cells was dispensed into each well of a 96-well plate (Corning, #3340), and the assay plates were incubated at 37 °C, 95% humidity and 5% CO2 for 3-5 days. The differentiation of pre-adipocyte to adipocyte was induced by removing the pre-adipocyte medium and replacing with 200 uL of differentiation medium. 1 uL of compounds at different concentrations dissolved in differentiation medium were added to the assay plates, along with medium exchange for differentiation to test their effects on adipocyte differentiation. The final DMSO concentration was 0.5%.Triacsin C (Sigma-Aldrich T-4540), an inhibitor of long-chain fatty acyl CoA synthetase that blocks synthesis of triglycerides, was used as a positive control for lipid under-storage. […]

| Compound | activity change, negative = inhibition | Potency |
| --- | --- | --- |
| CCOc1ccc(CCNC(=O)c2cc3sccc3n2CCN(C)C)cc1OCC | -57.2% (inactive) | – |
| CCOc1ccc(CCNC(=O)c2cc3sccc3n2Cc2ccc(F)cc2F)cc1OCC | -77.8% (inactive) | – |
| CCOc1ccc(CCNC(=O)c2cc3ccccc3n2Cc2ccccn2)cc1OCC | – | 12.6 µM (active) |
| CCOC(=O)C1CCN(C(=O)C2(NC(=O)Nc3ccccc3Cl)CCCC2)CC1 | 56% (inactive) | – |
